Source: the supplement of paper PMC7366291
Structures can show the parent of a compound that is named as a salt.

system: Danio rerio Tg(wt1b:EGFP) embryo, pronephros; experiment: fraction of imaged embryos annotated as normal kidney; higher = less nephrotoxic; extreme values may be limits of the assay; details: 25 µM; exposure: 24-48 hpf
Procedure, shortened: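 From 24 to 48 hpf at 28.5°C, dechorionated Tg(wt1b:EGFP) zebrafish embryos in 12-well plates were kept in 5 mM HEPES-buffered E3 with 0.003% PTU, 0.5% DMSO and 25 μM compound. Pronephroi were imaged by widefield fluorescence at 470 nm and judged by eye from maximum projections. Reported is the proportion of embryos per treatment in the normal-kidney category.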

SMILES | fraction of imaged embryos annotated as normal kidney
C[C@]12C=CC(=O)C=C1CC[C@@H]1[C@@H]2C(=O)C[C@@]2(C)[C@H]1CC[C@]2(O)C(=O)CO [Prednisone] | 0.833
CN[C@@H]1[C@H](O)[C@H](NC)[C@H]2O[C@@]3(O)C(=O)C[C@@H](C)O[C@H]3O[C@@H]2[C@H]1O [Spectinomycin dihydrochloride] | 0.909
C#Cc1cccc(Nc2ncnc3cc(OCCOC)c(OCCOC)cc23)c1 [Erlotinib] | 0.833
CC(=O)OCC1=C(C(=O)O)N2C(=O)[C@@H](NC(=O)Cc3cccs3)[C@H]2SC1 [Cephalothin sodium salt] | 1
CCCC1C(=O)N2C(N(C)C)=Nc3ccc(C)cc3N2C1=O (stereo unspecified) [Azapropazone] | 0.917
O=C1NCC2(CCN(CCc3ccccc3)CC2)O1 [Fenspiride hydrochloride] | 0.833
COC(=O)[C@H]1[C@H]2C[C@@H]3c4[nH]c5cc(OC)ccc5c4CCN3C[C@H]2C[C@@H](OC(=O)c2cc(OC)c(OC)c(OC)c2)[C@@H]1OC [Reserpine] | 0.917
CCCc1nc(C)c2c(=O)nc(-c3cc(S(=O)(=O)N4CCN(CC)CC4)ccc3OCC)[nH]n12 [Vardenafil] | 0.667
CO/N=C(\C(=O)N[C@@H]1C(=O)N2C(C(=O)O)=C(COC(N)=O)CS[C@H]12)c1ccco1 [Cefuroxime sodium salt] | 1
Cc1nc2n(c(=O)c1CCN1CCC(c3noc4cc(F)ccc34)CC1)CCCC2 [Risperidone] | 1
COc1cccc(N(C)C(=S)Oc2ccc3c(c2)CCCC3)n1 [Liranaftate] | 0.667
Cc1ccc(/C(=C\CN2CCCC2)c2ccccn2)cc1 [Triprolidine hydrochloride] | 0.917
O=C(O)Cc1ccccc1Nc1c(Cl)cccc1Cl [Diclofenac sodium] | 0
CC(C)(C)NCC(O)COc1cccc2c1CC(O)C(O)C2 (stereo unspecified) [Nadolol] | 0.833
Cc1cc(-c2ccccc2)nnc1NCCN1CCOCC1 [Minaprine dihydrochloride] | 0.75
O=C(O)c1cn(-c2ccc(F)cc2)c2cc(N3CCNCC3)c(F)cc2c1=O [Sarafloxacin] | 0.455
CC[C@]12CCCN3CCc4c(n(c5ccccc45)[C@@](O)(C(=O)OC)C1)[C@@H]32 [Vincamine] | 0.909
O=C(NCCO[N+](=O)[O-])c1cccnc1 [Nicorandil] | 0.917

SMILES | fraction of imaged embryos annotated as normal kidney
C[C@H](O)C(=O)Nc1c(I)c(C(=O)NC(CO)CO)c(I)c(C(=O)NC(CO)CO)c1I [Iopamidol] | 0.833
N=C(N)NCCN1CCCCCCC1 [Guanethidine sulfate] | 0.917
Clc1ccc2nsnc2c1NC1=NCCN1 [Tizanidine hydrochloride] | 0.833
CC(C)(C#N)c1cc(Cn2cncn2)cc(C(C)(C)C#N)c1 [Anastrozole] | 0.75
O=C(CCCN1CCN(c2ccccn2)CC1)c1ccc(F)cc1 [Azaperone] | 0.833
CCCCN(CCCC)CCCOC(=O)c1ccc(N)cc1 [Butacaine] | 0.917
Cc1ccc(N(CC2=NCCN2)c2cccc(O)c2)cc1 [Phentolamine hydrochloride] | 0.667
CN1[C@@H]2CC[C@H]1C[C@@H](OC(=O)C(O)c1ccccc1)C2 (mixture of isomers) [Homatropine hydrobromide (R,S)] | 0.75
CCC1(c2ccccc2)C(=O)NCNC1=O [Primidone] | 0.917
CCOc1ccccc1OCC1CNCCO1 (stereo unspecified) [Viloxazine hydrochloride] | 0.833
C=CCOc1ccccc1OCC(O)CNC(C)C (stereo unspecified) [Oxprenolol hydrochloride] | 0.75
OCc1cc(C(O)CNCCCCCCOCCCCc2ccccc2)ccc1O (stereo unspecified) [Salmeterol] | 0
COc1cc(NS(=O)(=O)c2ccc(N)cc2)nc(OC)n1 [Sulfadimethoxine] | 1
CNCCC(Oc1ccccc1OC)c1ccccc1 (stereo unspecified) [Nisoxetine hydrochloride] | 0.833
N=C(N)NS(=O)(=O)c1ccc(N)cc1 [Sulfaguanidine] | 0.833
Cc1onc(-c2ccccc2)c1C(=O)N[C@@H]1C(=O)N2[C@@H]1SC(C)(C)[C@@H]2C(=O)O [Oxacillin sodium] | 0.833
CNCCc1ccccn1 [Betahistine mesylate] | 0.833
Cc1c(O)cccc1C(=O)N[C@@H](CSc1ccccc1)[C@H](O)CN1C[C@H]2CCCC[C@H]2C[C@H]1C(=O)NC(C)(C)C [Nelfinavir mesylate] | 1
